In PMC7862700, “An all-to-all approach to the identification of sequence-specific readers for epigenetic DNA modifications on cytosine”:

Experiments:
Experiment in all cases: DAPPL (digital affinity profiling via proximity ligation, sequencing); 10 mM Tris-HCl pH 7.5, 50 mM NaCl, 1 mM DTT, 4% glycerol, room temperature, 30 min; GST-TFs on glutathione beads, 16-mer random dsDNA library, 0.1% formaldehyde crosslink after washing; high values mean tight binding
FLI1 = target: T1, FLI1 (Homo sapiens, UniProt Q01543 1-452); conditions: protein: recombinant; tags: N-terminal GST; dsDNA, one strand shown
T1 sequence: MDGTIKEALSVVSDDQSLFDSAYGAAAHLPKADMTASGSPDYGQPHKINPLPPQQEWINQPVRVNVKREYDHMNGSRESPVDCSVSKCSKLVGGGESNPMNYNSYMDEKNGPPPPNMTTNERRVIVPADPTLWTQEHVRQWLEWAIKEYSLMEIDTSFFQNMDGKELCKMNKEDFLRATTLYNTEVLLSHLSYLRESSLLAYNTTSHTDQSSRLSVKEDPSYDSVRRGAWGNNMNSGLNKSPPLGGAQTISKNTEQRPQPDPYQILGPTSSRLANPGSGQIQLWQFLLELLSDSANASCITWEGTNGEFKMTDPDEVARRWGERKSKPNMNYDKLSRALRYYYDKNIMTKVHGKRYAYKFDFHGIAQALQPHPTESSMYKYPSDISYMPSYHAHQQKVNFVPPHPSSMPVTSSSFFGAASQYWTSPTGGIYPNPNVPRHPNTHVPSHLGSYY
In short: (§1)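 After expression in yeast as GST fusions, human transcription factors were bound to glutathione beads, DNA-barcoded and mixed with a tag-only sample. The pools were incubated with 200 nmole of a 16-mer random double-stranded DNA library in Tris/NaCl/DTT/glycerol buffer (30 min, room temperature), washed and crosslinked with 0.1% formaldehyde. Proximity ligation with BsaI/T4 ligase ran for 1 h at 37 °C, before PCR amplification and sequencing on an Illumina NextSeq500. Binding signal is a hexamer's read frequency for a factor divided by its frequency for the tag-only sample.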

ELK1 = target: T2, ELK1 (Homo sapiens, UniProt P19419 1-428); conditions: protein: recombinant; tags: N-terminal GST; dsDNA, one strand shown
T2 sequence: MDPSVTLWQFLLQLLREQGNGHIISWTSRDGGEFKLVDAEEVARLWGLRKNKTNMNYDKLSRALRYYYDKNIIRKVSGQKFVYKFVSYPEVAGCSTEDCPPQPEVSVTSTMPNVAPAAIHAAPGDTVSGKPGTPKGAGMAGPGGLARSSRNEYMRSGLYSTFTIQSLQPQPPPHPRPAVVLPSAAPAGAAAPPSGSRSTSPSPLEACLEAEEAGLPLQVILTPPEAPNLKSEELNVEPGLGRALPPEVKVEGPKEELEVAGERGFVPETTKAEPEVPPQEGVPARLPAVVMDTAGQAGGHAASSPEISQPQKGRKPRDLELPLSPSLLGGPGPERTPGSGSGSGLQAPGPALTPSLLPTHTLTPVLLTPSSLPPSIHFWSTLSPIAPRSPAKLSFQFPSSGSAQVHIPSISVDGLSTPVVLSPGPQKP
In short: as §1

GABPA = target: T3, GABPA (Homo sapiens, UniProt Q06546 1-454); conditions: protein: recombinant; tags: N-terminal GST; dsDNA, one strand shown
T3 sequence: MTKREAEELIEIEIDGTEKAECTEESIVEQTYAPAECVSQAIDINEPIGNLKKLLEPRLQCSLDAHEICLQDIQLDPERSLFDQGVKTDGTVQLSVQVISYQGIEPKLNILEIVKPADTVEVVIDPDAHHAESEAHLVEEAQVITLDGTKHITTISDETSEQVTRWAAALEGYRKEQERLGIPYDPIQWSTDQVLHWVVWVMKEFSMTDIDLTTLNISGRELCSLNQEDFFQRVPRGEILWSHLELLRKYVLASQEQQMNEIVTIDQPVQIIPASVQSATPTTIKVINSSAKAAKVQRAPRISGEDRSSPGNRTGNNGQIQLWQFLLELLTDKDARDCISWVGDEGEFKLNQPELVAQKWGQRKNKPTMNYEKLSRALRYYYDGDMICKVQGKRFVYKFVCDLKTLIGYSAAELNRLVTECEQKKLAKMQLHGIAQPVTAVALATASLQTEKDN
In short: as §1

ERG = target: T4, ERG (Homo sapiens, UniProt P11308 1-479); conditions: protein: recombinant; tags: N-terminal GST; dsDNA, one strand shown
T4 sequence: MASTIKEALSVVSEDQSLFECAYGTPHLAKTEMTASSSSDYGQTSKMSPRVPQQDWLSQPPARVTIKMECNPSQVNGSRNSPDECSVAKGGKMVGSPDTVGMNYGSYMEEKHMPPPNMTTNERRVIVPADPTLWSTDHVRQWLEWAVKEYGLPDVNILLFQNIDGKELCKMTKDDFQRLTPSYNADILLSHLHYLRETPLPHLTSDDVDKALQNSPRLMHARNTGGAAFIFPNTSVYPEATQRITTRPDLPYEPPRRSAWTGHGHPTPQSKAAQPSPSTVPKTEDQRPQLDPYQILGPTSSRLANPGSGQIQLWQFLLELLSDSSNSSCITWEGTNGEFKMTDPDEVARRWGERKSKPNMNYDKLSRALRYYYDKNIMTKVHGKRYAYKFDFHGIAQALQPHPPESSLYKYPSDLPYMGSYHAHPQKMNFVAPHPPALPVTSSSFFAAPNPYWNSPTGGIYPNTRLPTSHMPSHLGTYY
In short: as §1

ELF1 = ELF1 (Homo sapiens, UniProt P32519 1-619); conditions: protein: recombinant; tags: N-terminal GST; dsDNA, one strand shown
In short: as §1

EHF = target: T5, EHF (Homo sapiens, UniProt Q9NZC4 1-300); conditions: protein: recombinant; tags: N-terminal GST; dsDNA, one strand shown
T5 sequence: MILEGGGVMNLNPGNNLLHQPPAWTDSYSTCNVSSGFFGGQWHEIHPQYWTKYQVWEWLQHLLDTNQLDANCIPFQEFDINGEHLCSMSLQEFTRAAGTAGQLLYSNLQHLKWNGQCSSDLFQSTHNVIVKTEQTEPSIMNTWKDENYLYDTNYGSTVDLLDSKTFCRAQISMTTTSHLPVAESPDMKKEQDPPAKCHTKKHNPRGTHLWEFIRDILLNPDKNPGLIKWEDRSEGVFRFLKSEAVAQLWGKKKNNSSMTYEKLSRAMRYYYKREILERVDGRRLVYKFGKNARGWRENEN
In short: as §1

SPI1 = SPI1 (Homo sapiens, UniProt P17947 1-270); conditions: protein: recombinant; tags: N-terminal GST; dsDNA, one strand shown
In short: as §1

SPIB = SPIB (Homo sapiens, UniProt Q01892 1-262); conditions: protein: recombinant; tags: N-terminal GST; dsDNA, one strand shown
In short: as §1

ELK3 = target: T6, ELK3 (Homo sapiens, UniProt P41970 1-407); conditions: protein: recombinant; tags: N-terminal GST; dsDNA, one strand shown
T6 sequence: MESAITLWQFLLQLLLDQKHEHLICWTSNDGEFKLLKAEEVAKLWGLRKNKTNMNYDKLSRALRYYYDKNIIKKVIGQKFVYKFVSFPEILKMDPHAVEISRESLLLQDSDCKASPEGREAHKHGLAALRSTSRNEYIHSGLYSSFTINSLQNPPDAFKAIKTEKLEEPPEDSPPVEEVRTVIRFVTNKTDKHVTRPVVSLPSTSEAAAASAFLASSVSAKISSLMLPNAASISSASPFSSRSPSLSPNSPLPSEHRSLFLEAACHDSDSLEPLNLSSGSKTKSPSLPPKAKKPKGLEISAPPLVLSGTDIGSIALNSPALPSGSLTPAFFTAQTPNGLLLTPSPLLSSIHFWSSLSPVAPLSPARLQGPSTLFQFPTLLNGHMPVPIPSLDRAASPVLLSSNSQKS
In short: as §1

FEV = target: T7, FEV (Homo sapiens, UniProt Q99581 1-238); conditions: protein: recombinant; tags: N-terminal GST; dsDNA, one strand shown
T7 sequence: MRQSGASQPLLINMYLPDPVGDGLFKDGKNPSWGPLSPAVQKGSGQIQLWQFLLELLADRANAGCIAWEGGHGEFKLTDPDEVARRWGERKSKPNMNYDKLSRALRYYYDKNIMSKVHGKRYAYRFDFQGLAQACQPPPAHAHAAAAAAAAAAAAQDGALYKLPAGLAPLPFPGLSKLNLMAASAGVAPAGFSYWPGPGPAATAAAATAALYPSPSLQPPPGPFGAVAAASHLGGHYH
In short: as §1

ETV5 = ETV5 (Homo sapiens, UniProt P41161 1-510); conditions: protein: recombinant; tags: N-terminal GST; dsDNA, one strand shown
In short: as §1

HSF1 = HSF1 (Homo sapiens, UniProt Q00613 1-529); conditions: protein: recombinant; tags: N-terminal GST; chain copies: 3; dsDNA, one strand shown
In short: as §1

SPIC = target: T8, SPIC (Homo sapiens, UniProt Q8N5J4 1-248); conditions: protein: recombinant; tags: N-terminal GST; dsDNA, one strand shown
T8 sequence: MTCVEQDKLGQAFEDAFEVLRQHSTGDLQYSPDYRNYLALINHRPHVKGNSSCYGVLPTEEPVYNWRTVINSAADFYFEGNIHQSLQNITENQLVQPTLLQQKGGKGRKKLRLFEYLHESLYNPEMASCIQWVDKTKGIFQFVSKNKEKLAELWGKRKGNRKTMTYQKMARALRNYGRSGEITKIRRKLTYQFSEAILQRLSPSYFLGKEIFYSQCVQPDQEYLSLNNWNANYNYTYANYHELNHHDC
In short: as §1

ELF4 = ELF4 (Homo sapiens, UniProt Q99607 1-663); conditions: protein: recombinant; tags: N-terminal GST; dsDNA, one strand shown
In short: as §1

ELK4 = target: T9, ELK4 (Homo sapiens, UniProt P28324-2 1-405); conditions: protein: recombinant; tags: N-terminal GST; dsDNA, one strand shown
T9 sequence: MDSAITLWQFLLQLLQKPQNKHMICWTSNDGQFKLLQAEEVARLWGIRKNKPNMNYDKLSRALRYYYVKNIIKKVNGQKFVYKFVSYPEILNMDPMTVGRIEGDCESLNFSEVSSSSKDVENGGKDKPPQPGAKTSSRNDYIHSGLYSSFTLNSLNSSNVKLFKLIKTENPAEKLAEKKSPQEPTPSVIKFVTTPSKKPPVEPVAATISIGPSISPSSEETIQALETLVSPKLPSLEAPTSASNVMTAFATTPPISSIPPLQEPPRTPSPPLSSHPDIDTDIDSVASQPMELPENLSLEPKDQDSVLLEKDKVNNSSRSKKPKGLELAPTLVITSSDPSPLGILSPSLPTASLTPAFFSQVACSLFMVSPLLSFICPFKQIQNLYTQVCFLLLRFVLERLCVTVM
In short: as §1

ETV2 = target: T10, ETV2 (Homo sapiens, UniProt O00321 1-342); conditions: protein: recombinant; tags: N-terminal GST; dsDNA, one strand shown
T10 sequence: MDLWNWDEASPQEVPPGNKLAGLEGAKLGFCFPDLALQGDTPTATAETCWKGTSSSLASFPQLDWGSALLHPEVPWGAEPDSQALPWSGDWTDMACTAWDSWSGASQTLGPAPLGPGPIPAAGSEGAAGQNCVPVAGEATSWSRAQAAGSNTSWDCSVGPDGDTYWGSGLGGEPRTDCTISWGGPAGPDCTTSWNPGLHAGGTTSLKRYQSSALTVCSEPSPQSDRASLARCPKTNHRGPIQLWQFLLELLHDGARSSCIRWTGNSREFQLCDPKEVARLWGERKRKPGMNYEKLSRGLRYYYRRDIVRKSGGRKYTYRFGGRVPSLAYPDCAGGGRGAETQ
In short: as §1

ELF3 = target: T11, ELF3 (Homo sapiens, UniProt P78545 1-371); conditions: protein: recombinant; tags: N-terminal GST; dsDNA, one strand shown
T11 sequence: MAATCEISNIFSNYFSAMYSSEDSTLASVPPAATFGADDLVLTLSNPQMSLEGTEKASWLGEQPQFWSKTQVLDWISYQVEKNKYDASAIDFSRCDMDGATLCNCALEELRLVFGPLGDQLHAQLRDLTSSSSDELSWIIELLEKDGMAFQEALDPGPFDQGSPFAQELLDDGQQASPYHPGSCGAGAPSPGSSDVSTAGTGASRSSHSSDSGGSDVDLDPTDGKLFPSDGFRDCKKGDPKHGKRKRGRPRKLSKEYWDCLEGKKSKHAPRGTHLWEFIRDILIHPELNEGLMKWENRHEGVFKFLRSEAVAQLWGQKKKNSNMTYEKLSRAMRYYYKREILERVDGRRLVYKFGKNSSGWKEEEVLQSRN
In short: as §1

CRX = CRX (Homo sapiens, UniProt O43186 1-299); conditions: protein: recombinant; tags: N-terminal GST; dsDNA, one strand shown
In short: as §1

ETV1 = ETV1 (Homo sapiens, UniProt P50549 1-477); conditions: protein: recombinant; tags: N-terminal GST; dsDNA, one strand shown
In short: as §1

Chain of HSF1 (Q00613 whole entry): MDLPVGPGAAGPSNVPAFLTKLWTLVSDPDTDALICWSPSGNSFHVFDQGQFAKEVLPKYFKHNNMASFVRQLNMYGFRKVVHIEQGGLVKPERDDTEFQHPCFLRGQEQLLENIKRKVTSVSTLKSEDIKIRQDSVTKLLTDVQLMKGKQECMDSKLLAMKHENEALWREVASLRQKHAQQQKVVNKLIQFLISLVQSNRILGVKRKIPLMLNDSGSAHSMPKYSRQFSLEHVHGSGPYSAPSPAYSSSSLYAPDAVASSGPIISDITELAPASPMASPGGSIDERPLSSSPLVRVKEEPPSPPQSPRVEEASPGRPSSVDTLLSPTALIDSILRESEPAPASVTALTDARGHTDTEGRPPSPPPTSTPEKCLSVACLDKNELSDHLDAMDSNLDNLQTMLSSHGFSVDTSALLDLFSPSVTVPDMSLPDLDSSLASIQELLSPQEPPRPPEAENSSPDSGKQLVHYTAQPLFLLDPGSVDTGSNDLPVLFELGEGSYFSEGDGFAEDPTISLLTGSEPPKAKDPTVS
Chain of ELF4 (Q99607 whole entry): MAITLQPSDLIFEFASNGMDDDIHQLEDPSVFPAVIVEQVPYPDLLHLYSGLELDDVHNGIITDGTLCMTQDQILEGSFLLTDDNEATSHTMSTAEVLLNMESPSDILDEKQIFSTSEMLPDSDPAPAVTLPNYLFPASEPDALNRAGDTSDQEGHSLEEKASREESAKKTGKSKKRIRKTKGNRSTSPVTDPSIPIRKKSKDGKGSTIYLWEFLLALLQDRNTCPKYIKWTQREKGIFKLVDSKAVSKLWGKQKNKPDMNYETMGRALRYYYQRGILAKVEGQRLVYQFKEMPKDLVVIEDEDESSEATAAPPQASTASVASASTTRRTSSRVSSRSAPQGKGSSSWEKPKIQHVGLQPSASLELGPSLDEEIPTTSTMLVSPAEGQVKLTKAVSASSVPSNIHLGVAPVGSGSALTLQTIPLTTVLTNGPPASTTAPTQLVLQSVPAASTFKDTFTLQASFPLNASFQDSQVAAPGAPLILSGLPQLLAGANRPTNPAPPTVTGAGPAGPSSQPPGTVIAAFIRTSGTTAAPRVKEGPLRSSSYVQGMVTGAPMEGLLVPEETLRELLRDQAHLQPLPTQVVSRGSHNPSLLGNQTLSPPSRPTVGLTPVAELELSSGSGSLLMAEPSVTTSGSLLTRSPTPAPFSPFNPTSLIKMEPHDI
Chain of ELF1 (P32519 whole entry): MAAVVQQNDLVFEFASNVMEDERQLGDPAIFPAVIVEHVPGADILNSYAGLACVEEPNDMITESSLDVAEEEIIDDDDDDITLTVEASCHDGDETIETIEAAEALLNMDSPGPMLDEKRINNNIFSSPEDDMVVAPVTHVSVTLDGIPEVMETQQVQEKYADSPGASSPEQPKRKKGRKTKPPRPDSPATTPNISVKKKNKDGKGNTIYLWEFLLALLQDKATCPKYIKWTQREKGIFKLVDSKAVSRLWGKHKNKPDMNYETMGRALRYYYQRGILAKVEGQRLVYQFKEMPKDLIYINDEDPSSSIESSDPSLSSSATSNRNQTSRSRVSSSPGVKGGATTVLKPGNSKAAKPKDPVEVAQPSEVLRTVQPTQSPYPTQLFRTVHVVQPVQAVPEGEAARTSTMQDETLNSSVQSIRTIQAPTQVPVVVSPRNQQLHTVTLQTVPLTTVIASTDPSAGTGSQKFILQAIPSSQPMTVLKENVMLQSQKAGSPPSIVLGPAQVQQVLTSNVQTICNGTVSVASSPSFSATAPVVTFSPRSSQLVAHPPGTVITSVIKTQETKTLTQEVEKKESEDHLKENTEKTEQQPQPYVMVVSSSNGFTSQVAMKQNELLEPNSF
Chain of SPIB (Q01892 whole entry): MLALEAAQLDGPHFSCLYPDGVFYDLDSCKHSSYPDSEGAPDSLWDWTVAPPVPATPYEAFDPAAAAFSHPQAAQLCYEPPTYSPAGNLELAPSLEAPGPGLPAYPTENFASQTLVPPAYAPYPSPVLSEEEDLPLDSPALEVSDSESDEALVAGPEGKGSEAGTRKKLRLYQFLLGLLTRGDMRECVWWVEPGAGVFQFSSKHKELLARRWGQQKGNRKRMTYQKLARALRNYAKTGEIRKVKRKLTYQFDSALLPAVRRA
Chain of CRX (O43186 whole entry): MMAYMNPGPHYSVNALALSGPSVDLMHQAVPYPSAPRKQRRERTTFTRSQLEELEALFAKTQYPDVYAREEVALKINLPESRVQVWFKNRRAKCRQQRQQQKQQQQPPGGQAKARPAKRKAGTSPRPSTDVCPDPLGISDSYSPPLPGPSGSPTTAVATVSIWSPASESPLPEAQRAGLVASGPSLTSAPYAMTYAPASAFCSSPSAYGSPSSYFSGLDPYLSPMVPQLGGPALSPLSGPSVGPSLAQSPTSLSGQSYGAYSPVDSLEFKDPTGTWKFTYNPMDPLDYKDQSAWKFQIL
Chain of ETV5 (P41161 whole entry): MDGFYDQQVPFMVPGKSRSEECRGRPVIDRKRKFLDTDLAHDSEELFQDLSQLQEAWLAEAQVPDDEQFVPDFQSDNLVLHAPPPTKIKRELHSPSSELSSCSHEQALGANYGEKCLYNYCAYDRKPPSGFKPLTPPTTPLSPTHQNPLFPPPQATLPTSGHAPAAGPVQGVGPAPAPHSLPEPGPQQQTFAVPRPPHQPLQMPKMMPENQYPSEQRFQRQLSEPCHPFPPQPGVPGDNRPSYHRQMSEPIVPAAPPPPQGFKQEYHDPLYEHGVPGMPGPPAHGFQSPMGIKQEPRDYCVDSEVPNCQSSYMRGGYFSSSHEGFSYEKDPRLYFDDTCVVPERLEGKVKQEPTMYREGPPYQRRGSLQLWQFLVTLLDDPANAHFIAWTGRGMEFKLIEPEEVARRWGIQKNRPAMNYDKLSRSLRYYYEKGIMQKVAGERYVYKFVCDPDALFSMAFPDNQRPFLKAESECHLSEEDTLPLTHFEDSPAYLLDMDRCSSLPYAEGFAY
Chain of ETV1 (P50549 whole entry): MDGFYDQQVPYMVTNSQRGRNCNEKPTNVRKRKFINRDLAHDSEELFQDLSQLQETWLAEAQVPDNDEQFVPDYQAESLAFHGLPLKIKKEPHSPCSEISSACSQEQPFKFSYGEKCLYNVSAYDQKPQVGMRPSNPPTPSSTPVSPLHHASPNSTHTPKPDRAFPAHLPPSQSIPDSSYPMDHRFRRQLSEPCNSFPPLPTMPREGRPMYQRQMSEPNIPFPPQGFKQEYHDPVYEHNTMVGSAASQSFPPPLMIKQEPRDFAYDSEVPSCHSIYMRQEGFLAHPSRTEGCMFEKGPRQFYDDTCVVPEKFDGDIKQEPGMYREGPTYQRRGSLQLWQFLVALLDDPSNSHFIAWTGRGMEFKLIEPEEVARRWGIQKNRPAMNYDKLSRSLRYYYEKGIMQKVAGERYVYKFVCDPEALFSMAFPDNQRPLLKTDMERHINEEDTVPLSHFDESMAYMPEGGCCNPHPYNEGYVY

Sequence: GATGAC
- binding signal (FLI1): 1.58 fold enrichment (6-mer frequency, TF over GST control)
- binding signal (ELK1): 1.51 fold enrichment (6-mer frequency, TF over GST control)
- binding signal (GABPA): 1.62 fold enrichment (6-mer frequency, TF over GST control)
- binding signal (ERG): 1.59 fold enrichment (6-mer frequency, TF over GST control)
- binding signal (ELF1): 1.6 fold enrichment (6-mer frequency, TF over GST control)
- binding signal (EHF): 1.43 fold enrichment (6-mer frequency, TF over GST control)
- binding signal (SPI1): 1.58 fold enrichment (6-mer frequency, TF over GST control)
- binding signal (SPIB): 1.45 fold enrichment (6-mer frequency, TF over GST control)
- binding signal (ELK3): 1.45 fold enrichment (6-mer frequency, TF over GST control)
- binding signal (FEV): 1.47 fold enrichment (6-mer frequency, TF over GST control)
- binding signal (ETV5): 1.49 fold enrichment (6-mer frequency, TF over GST control)
- binding signal (HSF1): 1.27 fold enrichment (6-mer frequency, TF over GST control)
- binding signal (SPIC): 1.15 fold enrichment (6-mer frequency, TF over GST control)
- binding signal (ELF4): 1.56 fold enrichment (6-mer frequency, TF over GST control)
- binding signal (ELK4): 1.42 fold enrichment (6-mer frequency, TF over GST control)
- binding signal (ETV2): 1.35 fold enrichment (6-mer frequency, TF over GST control)
- binding signal (ELF3): 1.48 fold enrichment (6-mer frequency, TF over GST control)
- binding signal (CRX): 1.26 fold enrichment (6-mer frequency, TF over GST control)
- binding signal (ETV1): 1.55 fold enrichment (6-mer frequency, TF over GST control)
